The source of these data is PubChem BioAssay (NCATS).

“And” between values parts separate entries of the source, which are not always exact repeats. Equal entries are not always repeated. Records with an inconclusive call do not appear. The source made the active and inactive calls. Unless noted, calls follow the shape of the dose curve; as a rule, active = well fitted curve in the direction sought with a large enough effect; inconclusive = small, poorly fitted or top-dose-only effect, or another doubt; inactive = no such curve, though single readings can be large; an effect the other way counts as inactive or inconclusive.

Assay [1] in a line: qHTS assay for small molecule agonists of retinoid X receptor alpha signaling (AID 588544; calls by dose curve). The note with it: HEK293T RXRa-UAS-bla, beta-lactamase reporter, 18 h; 530 nm emission. On the technique in general: In qHTS, concentration-response curves come from the screen itself.
In assay [2] the target is Retinoic acid receptor RXR-alpha (Homo sapiens) (UniProt P19793). The description is as above. The note with it: HEK293T RXRa-UAS-bla, beta-lactamase reporter, 18 h; series mostly up to 76.7 µM.
The nature of assay [3]: qHTS assay for small molecule antagonists of retinoid X receptor alpha signaling (AID 588546; active = well fitted inhibition curve with a large enough effect in the signal ratio, with a control signal flat, not every such curve was filed as active; the % refers to the signal ratio; also: potency is read from the fitted curve at half-maximal effect;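 as to max response: cells stimulated with 9-cis-retinoic acid as agonist; % is scaled to controls: 0 for no effect and ±100 for the full control effect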). To be noted: HEK293T RXRa-UAS-bla, beta-lactamase ratio, antagonist mode; measured here: W530 green channel, cytotoxicity proxy. In short, it runs like this: (§1)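 Beta-lactamase reporter inhibition, read as CCF4 fluorescence ratio (ex 405, em 460/530 nm) after 2 h at RT. HEK293T UAS-bla cells, 2500/well, were stimulated with 9-cis-RA at 500 or 100 nM final alongside test compound for 18 h at 37 C.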

Assay [4] addresses Retinoic acid receptor RXR-alpha (Homo sapiens) (UniProt P19793). Described as above. The note with it: HEK293T RXRa-UAS-bla, beta-lactamase ratio, antagonist mode. In short, it runs like this:
as §1

The target of assay [5] is Voltage-gated inwardly rectifying potassium channel KCNH2 (Homo sapiens) (UniProt Q12809). Nature of the assay: qHTS Assay for Small Molecule Inhibitors of the Human hERG Channel Activity (AID 588834).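 Also: top concentration of the series differs between compounds; % is scaled to controls: 0 for no effect and ±100 for the full control effect; lower thallium flux fluorescence means stronger hERG block; nearly all actives have a fitted effect of over 50% in size.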 The note with it: U2OS BacMam hERG, FluxOR thallium flux fluorescence; series mostly up to 46.1 µM. In short, it runs like this:
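Thallium-flux (FluxOR) read-out on FDSS: fluorescence read 10 s before and 2 min after stimulation buffer. hERG-BacMam-transduced U2OS cells, compound exposure about 10 min. AC50 by standard Hill equation.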

In assay [6] the target is Luciferin 4-monooxygenase (Photinus pyralis) (UniProt P08659). The experiment in a line: Biochemical firefly luciferase enzyme assay for NPC (AID 624030). Also: nearly all actives have a fitted effect of over 70% in size. Also: potency is read from the fitted curve at half-maximal effect. The note with it: purified P. pyralis luciferase, luminescence, 5 min; series mostly up to 58.6 µM. In short, it runs like this:
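Direct inhibition of firefly luciferase enzyme (10 nM final, 50 mM Tris Acetate) assessed by luminescence within 5 minutes. Percent activity scaled between DMSO and PTC124 positive control, with concentration-effect curves classified by fit quality and response.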

Assay [7] is described as follows: S16 Schwann cell viability assay (CellTiter-Glo assay) (AID 624031).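 Also: cellular ATP luminescence as a viability measure; plate controls were DMSO-treated cells for no effect and cell-free wells for full effect; nearly all actives have a fitted effect of over 70% in size.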 The note with it: S16 rat Schwann cells viability, 24 h; series mostly up to 57.5 µM. In short, it runs like this:
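CellTiter-Glo ATP luminescence counter-screen in untransfected S16 rat Schwann cells, 24h compound exposure at 37 degree Celsius after overnight seeding (500-750 cells/well); response scaled between cell-free wells and DMSO (0% activity), curves classed by r2 and magnitude.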

Assay [8] is described as follows: S16 Schwann cell PMP22 intronic element firefly luciferase assay (AID 624032).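 Also: plate controls were DMSO for no effect and PTC124 positive control mean for full effect; nearly all actives have a fitted effect of over 30% in size.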 The note with it: S16 rat Schwann cells, PMP22 element FLuc, 24 h; series mostly up to 57.5 µM. The method in brief: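 Luciferase reporter of PMP22 intronic-element expression in stably transfected S16 rat Schwann cells, read by ONE-Glo luminescence after 24 h compound exposure at 37 C. Activity scaled between DMSO (0%) and positive-control PTC124; concentration-effect curves quality-classified.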

Assay [9] addresses Thyroid hormone receptor beta (Homo sapiens) (UniProt P10828). The experiment in a line: qHTS assay for small molecule agonists of thyroid hormone receptor beta signaling (AID 588545; calls by dose curve;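 also: 0% = DMSO only and 100% = 10 nM T3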). The note with it: TR-UAS-bla GripTite HEK 293, beta-lactamase ratio, agonist mode, 18 h, percent of T3 response, DMSO as zero; series mostly up to 76.7 µM. The method in brief:
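Beta-lactamase reporter activity under TR response element control is measured in HEK 293 cells after 18 hrs compound exposure. Signal is ratiometric CCF4 fluorescence, 460/530 nm.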

Assay [10] has the same target. The experiment in a line: qHTS assay for small molecule antagonists of thyroid hormone receptor beta signaling (AID 588547; active = well fitted inhibition curve with a large enough effect in the signal ratio, with a control signal flat, not every such curve was filed as active; the % refers to the signal ratio;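 also: cells stimulated with 0.4 nM T3 agonist during compound exposure; % is scaled to controls: 0 for no effect and ±100 for the full control effect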). To be noted: TR-UAS-bla HEK293, beta-lactamase ratio, antagonist mode, 18 h. The method in brief: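 Inhibition of T3-driven (0.4nM final) beta-lactamase reporter activity was measured over 0.59 nM to 92 uM compound after 18 h at 37 C. The cells were GripTite HEK293 TR-UAS-bla in charcoal/dextran-stripped serum, with CCF4 ratio read-out and IC50 from Hill fits.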

Assay [11] in a line: S16 Schwann cell PMP22 intronic element beta-lactamase assay (AID 624044; calls by dose curve; also: nearly all actives have a fitted effect of over 15% in size; also: potency is read from the fitted curve at half-maximal effect). To be noted: S16 rat Schwann cells, PMP22 element beta-lactamase FRET, 24 h; series mostly up to 38.3 µM. In short, it runs like this: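 Beta-lactamase reporter under a PMP22 intronic regulatory element in stable S16 rat Schwann cells; 24 h compound exposure. 460 nm blue signal normalized between DMSO (0%) and potassium clavulanate, with 535 nm FRET tracking viability; curves classed by r2 and response.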

Sequence of Luciferin 4-monooxygenase (Photinus pyralis) (P08659 whole entry, looked up): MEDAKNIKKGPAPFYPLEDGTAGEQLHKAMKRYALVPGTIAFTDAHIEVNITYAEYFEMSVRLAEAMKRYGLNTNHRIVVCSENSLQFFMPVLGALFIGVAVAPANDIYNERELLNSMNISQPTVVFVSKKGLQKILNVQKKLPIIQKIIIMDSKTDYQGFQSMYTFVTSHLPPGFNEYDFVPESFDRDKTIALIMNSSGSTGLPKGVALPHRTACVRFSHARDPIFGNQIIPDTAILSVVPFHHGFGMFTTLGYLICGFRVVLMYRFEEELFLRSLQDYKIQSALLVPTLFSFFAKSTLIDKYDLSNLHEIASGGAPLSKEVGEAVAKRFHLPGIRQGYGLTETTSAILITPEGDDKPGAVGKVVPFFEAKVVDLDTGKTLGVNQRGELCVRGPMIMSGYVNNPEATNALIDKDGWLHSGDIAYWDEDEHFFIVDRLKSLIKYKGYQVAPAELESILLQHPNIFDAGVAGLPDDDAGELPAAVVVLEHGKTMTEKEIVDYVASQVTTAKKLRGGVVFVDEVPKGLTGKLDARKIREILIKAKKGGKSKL
Sequence of Thyroid hormone receptor beta (Homo sapiens) (P10828 whole entry, looked up): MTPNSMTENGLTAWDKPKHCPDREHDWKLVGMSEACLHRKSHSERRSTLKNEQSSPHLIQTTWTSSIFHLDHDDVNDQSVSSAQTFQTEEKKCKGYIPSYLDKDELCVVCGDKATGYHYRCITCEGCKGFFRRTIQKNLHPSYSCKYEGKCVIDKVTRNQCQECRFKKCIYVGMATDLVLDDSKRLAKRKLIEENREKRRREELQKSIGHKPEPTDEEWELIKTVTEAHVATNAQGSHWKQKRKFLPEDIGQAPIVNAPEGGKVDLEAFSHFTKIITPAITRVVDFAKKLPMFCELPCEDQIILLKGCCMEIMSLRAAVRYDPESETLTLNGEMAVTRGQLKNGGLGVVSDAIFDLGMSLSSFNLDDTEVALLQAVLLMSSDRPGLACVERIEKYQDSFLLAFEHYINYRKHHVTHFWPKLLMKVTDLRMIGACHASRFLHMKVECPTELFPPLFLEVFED
Sequence of Voltage-gated inwardly rectifying potassium channel KCNH2 (Homo sapiens) (Q12809 whole entry, looked up): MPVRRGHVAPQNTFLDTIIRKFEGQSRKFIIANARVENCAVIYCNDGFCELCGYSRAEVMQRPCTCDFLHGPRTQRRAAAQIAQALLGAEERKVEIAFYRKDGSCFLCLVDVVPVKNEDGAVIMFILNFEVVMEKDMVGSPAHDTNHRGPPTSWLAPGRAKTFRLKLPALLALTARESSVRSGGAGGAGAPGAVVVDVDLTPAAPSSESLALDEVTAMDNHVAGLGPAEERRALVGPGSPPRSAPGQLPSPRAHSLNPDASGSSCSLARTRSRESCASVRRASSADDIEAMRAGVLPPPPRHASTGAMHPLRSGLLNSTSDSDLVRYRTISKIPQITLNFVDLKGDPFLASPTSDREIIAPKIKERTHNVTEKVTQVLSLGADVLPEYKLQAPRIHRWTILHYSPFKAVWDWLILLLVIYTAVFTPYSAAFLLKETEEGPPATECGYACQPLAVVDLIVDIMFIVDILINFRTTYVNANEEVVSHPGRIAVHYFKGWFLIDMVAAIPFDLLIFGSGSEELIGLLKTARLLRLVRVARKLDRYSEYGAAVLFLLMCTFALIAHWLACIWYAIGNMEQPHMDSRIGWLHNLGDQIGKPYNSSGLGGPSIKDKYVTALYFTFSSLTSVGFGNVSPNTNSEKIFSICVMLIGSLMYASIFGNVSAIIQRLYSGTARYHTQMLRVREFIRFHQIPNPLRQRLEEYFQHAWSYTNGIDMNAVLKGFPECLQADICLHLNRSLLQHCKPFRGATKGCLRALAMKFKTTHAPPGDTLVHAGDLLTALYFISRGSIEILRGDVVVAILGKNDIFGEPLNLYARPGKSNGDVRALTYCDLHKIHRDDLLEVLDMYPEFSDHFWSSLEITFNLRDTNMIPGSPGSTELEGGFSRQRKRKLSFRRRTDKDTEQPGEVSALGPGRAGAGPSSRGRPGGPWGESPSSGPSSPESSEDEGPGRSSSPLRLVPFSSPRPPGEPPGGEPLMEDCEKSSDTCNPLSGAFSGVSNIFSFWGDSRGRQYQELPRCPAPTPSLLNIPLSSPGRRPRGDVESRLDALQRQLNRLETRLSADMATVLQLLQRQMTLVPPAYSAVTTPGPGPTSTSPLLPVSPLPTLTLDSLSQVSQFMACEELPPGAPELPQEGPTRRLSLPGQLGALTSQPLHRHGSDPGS
Sequence of Retinoic acid receptor RXR-alpha (Homo sapiens) (P19793 whole entry, looked up): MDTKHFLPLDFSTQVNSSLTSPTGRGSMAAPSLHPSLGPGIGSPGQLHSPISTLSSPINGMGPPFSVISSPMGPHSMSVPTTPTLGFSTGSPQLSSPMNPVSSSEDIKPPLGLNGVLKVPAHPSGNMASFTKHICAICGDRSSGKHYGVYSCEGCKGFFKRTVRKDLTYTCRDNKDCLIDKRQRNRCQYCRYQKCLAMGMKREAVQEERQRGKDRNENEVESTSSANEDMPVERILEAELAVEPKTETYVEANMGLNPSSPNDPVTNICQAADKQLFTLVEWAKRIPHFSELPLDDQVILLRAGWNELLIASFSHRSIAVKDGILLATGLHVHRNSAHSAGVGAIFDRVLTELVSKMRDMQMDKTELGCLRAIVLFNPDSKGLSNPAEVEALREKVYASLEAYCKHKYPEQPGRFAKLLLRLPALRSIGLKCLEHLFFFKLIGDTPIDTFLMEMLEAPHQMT

As for `C[C@H]1C(=O)O[C@@H]2CCN3CC=C(COC(=O)[C@](C)(O)[C@]1(C)O)[C@H]23`, the max response in assay [1] was -6.89%; in [3], -18.5%; in assay [4], -1.01% (inactive). Also, the outcome in assay [2] was inactive. In addition, the Potency entry in assay [5], in assay [6], in assay [7] and in assay [8] was “inactive” throughout.

Take `C#C[C@]1(O)C=C[C@H]2[C@@H]3CCC4=CC(=O)CC[C@@H]4[C@H]3CC[C@@]21CC`: in assay [5], the Potency result is “inactive”.

Regarding `Oc1ccc(Cl)cc1Cc1cc(Cl)ccc1O`, the max response in [3] is -8.06%. For the same compound, the Potency in [4] was 14.1 µM (active).

Consider `C[C@@H]1C[C@@H]([C@H](O)CC2CC(=O)NC(=O)C2)C(=O)[C@@H](C)C1`, for which, in assay [1], the max response is -10.1%. The outcome in [2] and in [9] was inactive. Besides, in assay [10], the activity change % (negative = inhibition) was -37.8% (inactive). In addition, in assay [5], the Potency result is “inactive”.

Take `CC1=C2[C@H]3OC(=O)[C@@H](C)[C@@H]3CC[C@@]2(C)C=CC1=O`: in assay [5], the Potency result is “inactive”.

Consider `COP(=S)(OC)Oc1ccc(Sc2ccc(OP(=S)(OC)OC)cc2)cc1`, for which the max response in assay [3] was -1.68%; in assay [4] it was -19.4% (inactive). The Potency in assay [6] is 25.6 µM (active). Besides, in assay [7], the Potency result was “inactive”.

Consider `CNC(=O)Oc1cccc2ccccc12`, for which the max response in assay [1] is -5.93% and -0.426%; in assay [3] it was -8.18% and 5.92%; in [4], 8.76% (inactive) and -2.97% (inactive). Further, the result in [2] and in assay [9] was inactive. In addition, the activity change % (negative = inhibition) in [10] was -1.73% (inactive) and -9.05% (inactive). In addition, the Potency result in [6], in assay [7] and in assay [11] was “inactive” in each case.

On to `COCC(=O)N(c1c(C)cccc1C)C(C)C(=O)OC` (configuration not stated), for which the max response was 3.24% in assay [1], 1.9% in assay [3] and -3.83% (inactive) in assay [4]. Moreover, in assay [2], the compound was called inactive. The Potency result in assay [6], in [7] and in [8] was “inactive” in each case.

For `COP(=O)(OC)OC=C(Cl)Cl`, the max response is -12.2% and -24.6% and -4.24% in assay [1]; -12% and -6.53% and -17.3% in assay [3]; 5.84% (inactive) and -9.46% (inactive) and -14.2% (inactive) in [4]. Further, the compound was classed as inactive in assay [2] and in assay [9]. Besides, the activity change % (negative = inhibition) in [10] was -21% (inactive) and -1.19% (inactive) and -2.09% (inactive). Further, the Potency result in [5], in [6] and in [7] was “inactive” throughout. Besides, the Potency in [11] was 15.8 µM (active).
